Data: paper PMC12864922, “TDP-43 directly inhibits mRNA accumulation in neurites through modulation of mRNA stability”
The full ranking holds about 9,900 sequences; the median of “r (bound/input frequency ratio)” is about 0.7, and the highest 2% start at about 6.5. The full list was thinned out, with the highest values kept by preference.

B1: ENSMUSG00000028439.266|Fam219a|244:248 (ssRNA)
RNA: GGGAGUUCUACAGUCCGACGAUCGCUUCGAUAUCCGCAUGCUAUGCUGGUCUGGUCUGAGGGAGGAAAGCUGAGGCUGUAGCUCAGUGAGAUGGUGGCUCUCCCAUGGCUGAAGACAAGUGCAAGCAGAGAGAGCCUCAGGCUGCUGGGCCUCGGACCCACGAGCCUCCUCUCACUGAGCCAGUGCGGCCAGAGUGUCUCUCCUUCAGGCGCCCCACAUGCCAGCAUUUCCACCCUCUGGAUUCUCCUCACAUGUCACUCUCCAGGUGCCGGGGCCUAGAGUGGGCCACACAGAAGGAGGAGUCUCUUGCGGUCGCACUAGUGUGGAAUUCUCGGGUGUCAAGG
B2: ENSMUSG00000042529.487|Kcnj12 (ssRNA)
RNA: GGGAGUUCUACAGUCCGACGAUCGCUUCGAUAUCCGCAUGCUAGAUGUGCGUCUCACUGGCCUCUGCCUGCCUCUCCCGCCUGCGGAGCACUUACACUUCCUGGGGCCCCUGCAGCUGGACCAUGUACAGGGCUCCCUGGGGCUUGUCCUCAGGGGCAGAGAAGGACAUGGUGGCAGCAGCACUGAGAACAGGAGCAUGGCCUCUCUCAGACCCCAGGGCAGUCAUUCAGUCUUUUCCAUGGACACUCCCCACCGCUCCACAUACUGCCUCCGCCUCAUUCUUGGGCUCUUCCUGCCUUGCUGCUCUUGCGGUCGCACUAGUGUGGAAUUCUCGGGUGUCAAGG
B3: ENSMUSG00000004113.203|Cacna1b (ssRNA)
RNA: GGGAGUUCUACAGUCCGACGAUCGCUUCGAUAUCCGCAUGCUAGCAUCGUGGAUGAGGUACGGCCUCAGGAAGCAUCGGGUGGAUUGGGUGGGAGCUGCUCAGAGCAGCACGGGGGCUUGUGUCUUAGGGACAUUGACAGUGUCCAUCAGCAUGUCAGAGAAGCAGCUGUAGUGCCCGUGUUUCUCCCUGAGUCAUGGGUUCUGAAGAAGCCAGAGCGGCACAAUGCGUGCUUGCAUGAGGCACUUUCAGCCUUUUUAAAUCUGACUCUCAGGGAUGGGAUGCCUGCCAAGUAGGGUGUAAUCCUCUUGCGGUCGCACUAGUGUGGAAUUCUCGGGUGUCAAGG
B4: ENSMUSG00000058297.38|Spock2|23:27;31:44;53:64;78:84;93:102;108:133 (ssRNA)
RNA: GGGAGUUCUACAGUCCGACGAUCGCUUCGAUAUCCGCAUGCUAUCCAGUGGGGGAGGACUGGGGACACACGCUACACACAUACACACAUAUGAGAACACACACAUACAUGUGAGAUGUGACACACACAUGUGAGAACACACAUACUGAGAACACACACACACACACACACACACACAUGUGAGUCACCCAAAGGUCCCUAUGUUAUUGAUUUUCAAAUGCACACUUUCACACACAAGGAUACACUAACAGACCAAAAUCAAUGAGAUGUCCCUGAUCCUGCCCCUCAGCCCAACACCUGGAAUCUCUUGCGGUCGCACUAGUGUGGAAUUCUCGGGUGUCAAGG
B5: ENSMUSG00000058297.40|Spock2 (ssRNA)
RNA: GGGAGUUCUACAGUCCGACGAUCGCUUCGAUAUCCGCAUGCUAGGACUGGGGAGUGUGGCUUGUGUGUAUGUGUGAUAUGAGAUGUGUGUGUAUGAUGUGAGAUGUGAGUGUGUGAUGUGAGAUGUGUGUAUGUGAGAUGUGUGUGUGUGUGUGUGUGUGUGUGAUGUGAGUCACCCAAAGGUCCCUAUGUUAUUGAUUUUCAAAUGCACACUUUCACACACAAGGAUACACUAACAGACCAAAAUCAAUGAGAUGUCCCUGAUCCUGCCCCUCAGCCCAACACCUGGAAUCCCUGCCCUGCCCUCUUGCGGUCGCACUAGUGUGGAAUUCUCGGGUGUCAAGG
B6: ENSMUSG00000058297.37|Spock2 (ssRNA)
RNA: GGGAGUUCUACAGUCCGACGAUCGCUUCGAUAUCCGCAUGCUACCUGGCUCCAGUGGGGGAGGACUGGGGAGUGUGGCUUGUGUGUAUGUGUGAUAUGAGAUGUGUGUGUAUGAUGUGAGAUGUGAGUGUGUGAUGUGAGAUGUGUGUAUGUGAGAUGUGUGUGUGUGUGUGUGUGUGUGUGAUGUGAGUCACCCAAAGGUCCCUAUGUUAUUGAUUUUCAAAUGCACACUUUCACACACAAGGAUACACUAACAGACCAAAAUCAAUGAGAUGUCCCUGAUCCUGCCCCUCAGCCCAACACCCUCUUGCGGUCGCACUAGUGUGGAAUUCUCGGGUGUCAAGG
B7: ENSMUSG00000058297.38|Spock2 (ssRNA)
RNA: GGGAGUUCUACAGUCCGACGAUCGCUUCGAUAUCCGCAUGCUAUCCAGUGGGGGAGGACUGGGGAGUGUGGCUUGUGUGUAUGUGUGAUAUGAGAUGUGUGUGUAUGAUGUGAGAUGUGAGUGUGUGAUGUGAGAUGUGUGUAUGUGAGAUGUGUGUGUGUGUGUGUGUGUGUGUGAUGUGAGUCACCCAAAGGUCCCUAUGUUAUUGAUUUUCAAAUGCACACUUUCACACACAAGGAUACACUAACAGACCAAAAUCAAUGAGAUGUCCCUGAUCCUGCCCCUCAGCCCAACACCUGGAAUCUCUUGCGGUCGCACUAGUGUGGAAUUCUCGGGUGUCAAGG
B8: ENSMUSG00000058297.39|Spock2 (ssRNA)
RNA: GGGAGUUCUACAGUCCGACGAUCGCUUCGAUAUCCGCAUGCUAGGGGGAGGACUGGGGAGUGUGGCUUGUGUGUAUGUGUGAUAUGAGAUGUGUGUGUAUGAUGUGAGAUGUGAGUGUGUGAUGUGAGAUGUGUGUAUGUGAGAUGUGUGUGUGUGUGUGUGUGUGUGUGAUGUGAGUCACCCAAAGGUCCCUAUGUUAUUGAUUUUCAAAUGCACACUUUCACACACAAGGAUACACUAACAGACCAAAAUCAAUGAGAUGUCCCUGAUCCUGCCCCUCAGCCCAACACCUGGAAUCCCUGCCUCUUGCGGUCGCACUAGUGUGGAAUUCUCGGGUGUCAAGG
B9: ENSMUSG00000058297.41|Spock2 (ssRNA)
RNA: GGGAGUUCUACAGUCCGACGAUCGCUUCGAUAUCCGCAUGCUAGGGAGUGUGGCUUGUGUGUAUGUGUGAUAUGAGAUGUGUGUGUAUGAUGUGAGAUGUGAGUGUGUGAUGUGAGAUGUGUGUAUGUGAGAUGUGUGUGUGUGUGUGUGUGUGUGUGAUGUGAGUCACCCAAAGGUCCCUAUGUUAUUGAUUUUCAAAUGCACACUUUCACACACAAGGAUACACUAACAGACCAAAAUCAAUGAGAUGUCCCUGAUCCUGCCCCUCAGCCCAACACCUGGAAUCCCUGCCCUGCCUAAUCACUCUUGCGGUCGCACUAGUGUGGAAUUCUCGGGUGUCAAGG

What follows are binders tested against TDP-43 (Homo sapiens, UniProt Q13148 1-414) (assay: RNA Bind-n-Seq with designed 260-mer pool; 25 mM Tris-HCl, 150 mM KCl, 3 mM MgCl2, BSA (printed 500 mg/mL), 20 units/mL SUPERase IN; pH not stated; 500 nM RNA pool, 1 h, 4 C; TDP-43 5, 50, 500 nM; high values mean tight binding). Details: protein: recombinant; tags: SBP (GST cleaved off with PreScission; pGEX-GST-SBP).
Procedure, shortened: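 Streptavidin beads captured recombinant SBP-tagged TDP-43 at 5, 50 or 500 nM, and the beads were incubated for 1 h at 4 °C with 500 nM of an in vitro-transcribed pool of 260-nt 3′ UTR oligos in 25 mM Tris-HCl, 150 mM KCl, 3 mM MgCl2, BSA and SUPERase IN. After washing, bound RNA was eluted with biotin, reverse transcribed, PCR-amplified and sequenced. Binding is reported as R, the mapped-read-normalized abundance of each oligo in the bound sample divided by its abundance in the input. Two independent protein batches served as duplicates.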

Sequence of TDP-43 (Q13148 whole entry): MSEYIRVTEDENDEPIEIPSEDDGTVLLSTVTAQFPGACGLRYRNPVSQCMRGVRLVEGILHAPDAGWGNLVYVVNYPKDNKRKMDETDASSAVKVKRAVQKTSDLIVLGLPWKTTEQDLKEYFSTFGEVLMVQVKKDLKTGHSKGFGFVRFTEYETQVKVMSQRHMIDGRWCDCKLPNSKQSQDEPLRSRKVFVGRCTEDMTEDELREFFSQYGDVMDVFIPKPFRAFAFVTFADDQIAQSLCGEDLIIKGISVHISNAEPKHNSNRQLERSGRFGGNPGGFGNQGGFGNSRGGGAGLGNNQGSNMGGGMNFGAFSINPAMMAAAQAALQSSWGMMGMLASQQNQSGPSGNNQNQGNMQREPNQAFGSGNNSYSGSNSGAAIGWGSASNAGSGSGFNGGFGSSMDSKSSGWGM

Binder	binding signal
B1	0.614 R (bound/input frequency ratio)
B2	0.428 R (bound/input frequency ratio)
B3	1.21 R (bound/input frequency ratio)
B4	2.11 R (bound/input frequency ratio)
B5	8.17 R (bound/input frequency ratio)
B6	6.03 R (bound/input frequency ratio)
B7	6.55 R (bound/input frequency ratio)
B8	5.98 R (bound/input frequency ratio)
B9	5.21 R (bound/input frequency ratio)
